# Source: PubChem BioAssay
# In the library only some 2.3% were active in any assay of this set; here they are far more common.
# Granule exo inh – LAMP-1 surface exposure blockers, TALL-104 cells – cell-based, flow cytometry, MLPCN library, primary screen | TALL-104 LAMP-1 surface exposure; cells stimulated with thapsigargin and PMA | inhibition, % at 10 µM | 360,000 tested, 0.66% active;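 active = inhibition above about 55%, limit read from the data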
# NTR1 ag – agonists of human NTR1, primary screen, imaging, U2OS cells, beta-arrestin-GFP, high content. NTR1-U2OS beta-arrestin-GFP spot imaging, agonist mode. Neurotensin receptor type 1 (Homo sapiens), P30989. activation, % at 20 µM. AID 493036, 2011. 330,000 tested, 0.17% active;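 active = activation at or above 40% of the spot to cytoplasm intensity ratio, with at least 20 cells analyzed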;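 also: 0% = DMSO without peptide and 100% = 100 nM NTR1 peptide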
# B2AR ag – beta2AR agonists driving receptor internalization, primary screen, cell-based, FAP fluorogen, flow cytometry; response, % (no concentration beside the values); Beta-2 adrenergic receptor (Homo sapiens), P07550; AID 504454, 2011; Am2.2-beta2AR cells; 340,000 tested, 0.43% active;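 active = response above a set limit, near 3 SD of response in nonfluorescent compounds, cut at about 42% in these data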
# Target sequence (P07550 whole entry, looked up): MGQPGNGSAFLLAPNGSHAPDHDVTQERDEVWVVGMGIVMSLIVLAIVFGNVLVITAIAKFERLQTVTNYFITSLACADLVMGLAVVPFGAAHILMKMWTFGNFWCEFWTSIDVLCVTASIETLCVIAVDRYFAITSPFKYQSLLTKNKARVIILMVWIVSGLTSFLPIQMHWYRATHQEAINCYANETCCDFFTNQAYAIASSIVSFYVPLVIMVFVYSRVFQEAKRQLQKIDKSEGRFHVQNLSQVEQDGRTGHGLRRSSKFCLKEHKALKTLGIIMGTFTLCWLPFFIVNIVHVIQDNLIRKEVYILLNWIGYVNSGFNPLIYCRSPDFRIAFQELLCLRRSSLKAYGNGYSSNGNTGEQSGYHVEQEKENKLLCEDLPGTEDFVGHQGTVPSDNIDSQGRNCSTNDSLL
# m5-HT2A agonist – mouse Htr2a agonists via beta-arrestin recruitment, primary screen, cell-based, luminescence; 5-hydroxytryptamine receptor 2A (Mus musculus), P35363; CHO-K1 mHTR2A beta-arrestin complementation; percent of 30 µM serotonin response; activation, % at 7.6 µM; 360,000 tested, 0.66% active;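 active = activation above a run cutoff, the mean activation of all tested compounds plus 3 SD, cut at about 14% in these data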;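 also: 0% = plate median of compound wells and 100% = 30 µM serotonin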
# ABHD5-PLIN5 inh – ABHD5-PLIN5 interaction inhibitors, primary screen, cell lysate, split luciferase complementation, luminescence; Perilipin-5 (Homo sapiens) + 1-acylglycerol-3-phosphate O-acyltransferase ABHD5 (Homo …; Split G. princeps luciferase complementation, 4 h; inhibition, % at 4 µM; 360,000 tested, 0.78% active;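 active = inhibition above the mean inhibition across every tested compound plus 3 SD, cut at about 22% in these data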;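 also: 0% = DMSO only wells and the 100% control is not disclosed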
# MOR ag counter – OPRM1 agonists via beta-arrestin recruitment, confirmation, counter-screen for mouse HTR2A agonist project, cell-based, luminescence, single concentration; shares compounds with m5-HT2A agonist; U2OS OPRM1 beta-arrestin PathHunter; DMSO 0%, DAMGO 9.3 µM 100%; activation, % at 9.3 µM; 2,300 tested, 5.3% active; AID 624380, 2012;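 active = mean activation above the mean of DMSO-only wells plus 3 SD, cut at about 0.5% in these data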
# m5-HT2A ag conf – mouse HTR2A agonists, beta-arrestin recruitment, confirmation, cell-based, luminescence, CHO-K1 PathHunter, triplicate | shares compounds with m5-HT2A agonist | DMSO 0%, 30 µM serotonin 100% | activation, % at 7.6 µM | 2,300 tested, 19% active | AID 624381, 2012;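 active = mean activation across triplicates above the hit threshold derived in the original primary screen, cut at about 15% in these data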
# Exocytosis CP01 – inhibitors of lytic granule exocytosis, confirmation, TALL-104 cells, flow cytometry, Cherry Pick01; shares compounds with Granule exo inh; LAMP-1 externalization; stimulated with PMA plus thapsigargin; inhibition, % at 10 µM; 1,500 tested, 11% active; AID 651954, 2012; in the data active = inhibition above about 60%;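 also: 0% = stimulated vehicle wells and 100% = unstimulated wells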
# Active calls of the source: *; · = not tested or not shown.
SMILES,Granule exo inh,NTR1 ag,B2AR ag,m5-HT2A agonist,ABHD5-PLIN5 inh,Exocytosis CP01,others
Cc1ccc(CN2C3CCCC2CC(NC(=S)NCc2ccccc2)C3)cc1 (stereo not given),-2.0,5.6,1.0,-2.7,7.0,·,
CC(C)OCC(O)CN1CC2C[C@@H](C1)Cn1c2cccc1=O (stereo not given in full),2.5,-0.7,0.7,-1.4,8.6,·,
COc1ccc2ccc(O)c(CN3CC=C(c4ccccc4)CC3)c2c1,91.7*,1.8,7.4,3.3,3.8,16.8,
CC(C)Nc1ccc(Nc2ccccc2)cc1,100.4*,5.6,1.4,-12.1,-8.6,51.6,
C#CCOc1ccc2c(c1)c(C(C)=O)c(C)n2Cc1ccccc1,59.7*,5.3,11.9,4.0,-2.6,-3.8,
Clc1cccc(N2Cc3cc(N4CCOCC4)ccc3-n3nncc3C2)c1,4.7,·,·,10.2,0.0,·,
O=c1[nH]c(=O)n(-c2ccc(F)cc2)c(O)c1/C=C1\C=Nc2ccccc21,55.7*,-1.8,-5.7,4.4,19.8,-2.9,
COc1cccc(OCc2cc(C(=O)N3C[C@H]4C[C@@H](C3)c3cccc(=O)n3C4)no2)c1,1.5,1.4,8.2,7.9,-6.3,·,
FC(F)(F)Oc1ccc(C2NCc3ccccc3-n3cccc32)cc1 (stereo not given),59.2*,5.0,-1.0,-0.2,-1.6,-15.3,
O=c1[nH]c(=O)n(-c2ccccc2F)c(O)c1/C=C1\C=Nc2ccccc21,6.5,14.4,41.1,-0.8,10.4,·,
Cc1cccc(CNCCc2c[nH]c3ccccc23)c1,80.0*,2.3,2.0,33.4*,2.5,-11.0,MOR ag counter=-0.3;m5-HT2A ag conf=15.1*
COc1ccc2c(CN3CC=C(c4ccccc4)CC3)cc(=O)oc2c1,-5.4,-1.6,5.0,1.4,-6.2,·,
CC(C)(O)[C@@H]1[C@H]2OC(=O)[C@@H]1[C@]1(O)C[C@H]3O[C@]34C(=O)O[C@H]2[C@]14C (tested in a mixture with another compound),·,0.0,·,·,·,·,
COc1cc2c(cc1O)[C@@H]1Cc3ccc(OC)c(O)c3CN1CC2,2.8,0.8,-4.8,-4.3,-10.5,·,
COC(=O)C1=C(c2ccc(OCc3ccccc3)cc2)C[C@@H]2CC[C@H]1N2C(=O)NCc1cccc(C(F)(F)F)c1,5.3,0.5,1.6,-1.2,-4.8,·,
CCCN1CCc2cc(O)cc3c2[C@H]1Cc1ccc(O)c(O)c1-3,64.6*,6.1,0.5,48.5*,-5.8,-12.6,MOR ag counter=-0.1;m5-HT2A ag conf=171.0*
Cc1ccccc1CC(=O)N(CCN(C)C)CC1CCCN(Cc2ccccc2F)C1 (stereo not given),61.5*,-1.8,0.2,-7.1,14.7,-4.7,
CCOc1ccccc1CN1C2CCC1CC(c1ccc(C)cc1)C2 (stereo not given),67.1*,5.5,19.4,-9.2,-4.9,-13.4,
COc1ccc(-c2ccc3c(c2)CN(c2cccc(Cl)c2)Cc2cnnn2-3)cc1,88.0*,·,·,-1.3,6.1,-11.9,
COC(=O)C1=C(c2ccc(C(C)=O)cc2)C[C@@H]2CC[C@H]1N2C(=O)NC1Cc2ccccc2C1,-2.6,-1.8,-1.9,-3.7,1.5,·,
